Experimental findings from PubChem BioAssay AID504339 (National Center for Advancing Translational Sciences (NCATS), 2011) are described below.

Hit rate of the full screen: of about 390,000 compounds, about 17,000 (4.4%) were called active. Not shown: some 8% with an inconclusive outcome. Calls follow the shape of the dose curve; as a rule, active = well fitted inhibition curve with a large enough effect; inconclusive = small, poorly fitted or top-dose-only effect; inactive = no such curve, though single readings can be large or run the other way. This excerpt belongs to a sample that is enriched for actives.
% is scaled to controls: 0 for no effect and ±100 for the full control effect; potency is read from the fitted curve at half-maximal effect.

The target in the assay is Lysine-specific demethylase 4A (Homo sapiens) (UniProt O75164). As to the kind of experiment: qHTS Assay for Inhibitors of JMJD2A-Tudor Domain. Also: nearly all actives have a fitted effect of over 50% in size. The settings on record: AlphaScreen JMJD2A-Tudor / H3K4me3 peptide binding; series mostly up to 114 µM; activity change, negative = inhibition: at the top concentration. Background: qHTS replaces the single test concentration by a dilution series.
Chain of Lysine-specific demethylase 4A (Homo sapiens) (O75164 whole entry, looked up, the tested form may be a part): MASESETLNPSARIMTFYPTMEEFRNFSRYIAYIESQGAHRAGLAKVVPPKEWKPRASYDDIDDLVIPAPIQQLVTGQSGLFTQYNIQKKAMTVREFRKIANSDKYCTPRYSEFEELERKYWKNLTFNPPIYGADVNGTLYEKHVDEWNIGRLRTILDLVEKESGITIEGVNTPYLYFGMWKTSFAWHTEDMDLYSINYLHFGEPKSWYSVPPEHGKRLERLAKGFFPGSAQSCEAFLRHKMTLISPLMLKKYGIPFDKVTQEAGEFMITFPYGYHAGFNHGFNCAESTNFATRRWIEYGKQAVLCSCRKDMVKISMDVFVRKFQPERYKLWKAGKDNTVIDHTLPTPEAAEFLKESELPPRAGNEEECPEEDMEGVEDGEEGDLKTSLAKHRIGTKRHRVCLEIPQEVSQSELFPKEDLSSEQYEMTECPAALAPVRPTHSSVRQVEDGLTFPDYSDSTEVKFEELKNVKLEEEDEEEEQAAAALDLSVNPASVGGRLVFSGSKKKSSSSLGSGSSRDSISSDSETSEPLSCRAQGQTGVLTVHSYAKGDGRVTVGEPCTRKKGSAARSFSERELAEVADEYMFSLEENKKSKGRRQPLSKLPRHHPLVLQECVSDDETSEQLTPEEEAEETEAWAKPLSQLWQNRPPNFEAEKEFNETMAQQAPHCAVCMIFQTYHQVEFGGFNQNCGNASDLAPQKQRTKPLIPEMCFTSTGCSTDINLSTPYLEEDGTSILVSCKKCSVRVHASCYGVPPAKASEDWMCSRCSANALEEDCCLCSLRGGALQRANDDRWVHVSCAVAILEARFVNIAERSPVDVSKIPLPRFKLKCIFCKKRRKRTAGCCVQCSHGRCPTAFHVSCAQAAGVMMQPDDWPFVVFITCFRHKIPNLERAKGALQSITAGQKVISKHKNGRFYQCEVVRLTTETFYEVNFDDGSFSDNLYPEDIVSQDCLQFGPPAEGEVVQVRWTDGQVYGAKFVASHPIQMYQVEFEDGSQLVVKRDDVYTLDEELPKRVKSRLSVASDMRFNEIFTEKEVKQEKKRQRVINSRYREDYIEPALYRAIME
In the case of `CCc1c(C)nc(N2CCN(Cc3ccccc3)CC2)[nH]c1=O`, the “activity change, negative = inhibition” value is -6.58% (inactive).

Consider `CCN1CCN(CCCNC(=O)c2ccc3c(c2)sc2nc(-c4ccc(OC)cc4)cn23)CC1`, for which the “activity change, negative = inhibition” value is -23.7% (inactive).

On to `NC(=O)C1(Nc2ccc([N+](=O)[O-])cc2)CCCC1`, for which the “activity change, negative = inhibition” value is -8.28% (inactive).

As to `O=C(O)C1OC(C(=O)O)C2C1C(F)(F)C2(F)F` (stereo unspecified), the Potency was 28.2 µM (active).

For `O=C(Nc1ccccc1)O/N=C1\CCCCC1c1ccc([N+](=O)[O-])cc1[N+](=O)[O-]` (stereo unspecified), the “activity change, negative = inhibition” value was -16.2% (inactive).

As for `COc1ccc(N2CCN(S(=O)(=O)c3ccc(-c4coc(C)n4)cc3)CC2)cc1`, the “activity change, negative = inhibition” value was -31.9% (inactive).

For `COc1cccc(C(=O)NCc2ccc3c(c2)CCN3C(=O)c2ccncc2)c1`, the “activity change, negative = inhibition” value was -10.3% (inactive).

For the compound `COc1ccccc1C(=O)NCCn1cc(SCc2ccccc2Cl)c2ccccc21`, the “activity change, negative = inhibition” value was -8.21% (inactive).

For `O=c1c2ccccc2c(-c2ccc(F)cc2)nn1-c1ccc(C(F)(F)F)cc1`, the “activity change, negative = inhibition” value is 28.6% (inactive).

With `O=C1C=CC(=O)N1c1ccc(N2CCCCC2)cc1`, the Potency was 20 µM (active).

Take `Cn1c(SCc2c(F)cccc2Cl)nnc1-c1cnccn1`: the Potency is 79.4 µM (active).

Take `COc1cccc(OCC(O)CNC(=O)c2oc3c(C)c(C)ccc3c2C)c1` (stereo unspecified): the “activity change, negative = inhibition” value is -29.9% (inactive).

Regarding `Cc1c(CC(=O)N2CCN(C(=O)C3COc4ccccc4O3)CC2)c(=O)oc2c(O)c(O)ccc12` (stereo unspecified), the Potency is 2.82 µM (active).

For `COc1ccccc1C(=O)Nc1c(C(=O)Nc2ccc(C)cc2)oc2ccccc12`, the “activity change, negative = inhibition” value was -11.9% (inactive).

As to `COc1ccc(CNC(=O)Cn2nnc(-c3ccc(S(C)(=O)=O)cc3)n2)cc1`, the “activity change, negative = inhibition” value is -16.8% (inactive).

Consider `CC(=O)Oc1ccc(C(C)=O)c2c1OCCO2`, for which the “activity change, negative = inhibition” value is -12.2% (inactive).

On to `C#CCOCCOCCOCCNc1nc(N2CCN(C(=O)[C@H](C(C)C)n3cc(CCO)nn3)CC2)nc(N2CCN(C(=O)[C@H](C(C)C)n3cc(CCO)nn3)CC2)n1`, for which the “activity change, negative = inhibition” value is -7.69% (inactive).

For `CCCC(C(=O)OCCN(CC)CC)(c1ccccc1)c1ccccc1`, the “activity change, negative = inhibition” value was -36% (inactive).

Consider `O=C(NCCc1ccccc1)c1ccc2c(c1)N(Cc1ccccc1)C(=O)c1ccccc1S2(=O)=O`, for which the “activity change, negative = inhibition” value is -19.2% (inactive).

For `CCCC(=O)N1c2ccc(-c3csc(N)n3)cc2CC1C` (stereo unspecified), the “activity change, negative = inhibition” value was -22.4% (inactive).

With `CCCN(CCC)C(=O)C1CCCN(c2ncnc3c2nc2n3CCCCC2)C1` (stereo unspecified), the “activity change, negative = inhibition” value was -0.641% (inactive).

Take `Cc1cc(C)cc(C(=O)N2CCN=C2SCc2ccc([N+](=O)[O-])cc2)c1`: the “activity change, negative = inhibition” value was -25.3% (inactive).

With `Cc1cc(C(=O)OCC(=O)NCc2ccco2)c(C)n1-c1ccccc1`, the Potency was 56.2 µM (active).

Consider `COC(=O)c1ccc(/C=N/N2C(C)CCCC2C)cc1` (stereo unspecified), for which the Potency was 63.1 µM (active).

Turning to `O=C(/C=C/c1ccccc1[N+](=O)[O-])OCC(=O)N1CCCC1`, the “activity change, negative = inhibition” value was 10.1% (inactive).

For `CCNS(=O)(=O)c1cc(-c2nnc(Nc3cccc(C(F)(F)F)c3)c3ccccc23)ccc1C`, the “activity change, negative = inhibition” value is -15.9% (inactive).

Take `Cc1cc(NC(=O)Nc2ccccc2[N+](=O)[O-])no1`: the Potency was 22.4 µM (active).

Take `Cc1nnc(N2CCC(C(=O)Nc3ccc(F)cc3)CC2)c2nn(-c3ccc(Cl)cc3)c(C)c12`: the “activity change, negative = inhibition” value was 5.17% (inactive).

Take `O=C(NCc1ccc2c(c1)CCN2C(=O)c1ccccc1)Nc1cc(F)ccc1F`: the “activity change, negative = inhibition” value is -25.3% (inactive).

As to `Cc1ccc2oc(=O)c3cnn(CC(=O)NCc4ccccc4Cl)c3c2c1`, the “activity change, negative = inhibition” value is -22.5% (inactive).

`CCOC(=O)c1ccc(NC(=O)CS(=O)(=O)c2cn(CC)c3ccccc23)cc1`: the Potency was 79.4 µM (active).

Turning to `Cn1nnnc1SCCCNCc1cccc(OCc2ccc(Cl)cc2)c1`, the “activity change, negative = inhibition” value is -10.9% (inactive).

Take `O=C(Nc1ccccc1)N1CCC(C(=O)N2CCN(Cc3ccccc3)CC2)CC1`: the “activity change, negative = inhibition” value was -11.3% (inactive).

As for `Cc1c(-c2nsc(NC(=O)c3cccc(Cl)c3)n2)nnn1-c1ccccc1C(F)(F)F`, the “activity change, negative = inhibition” value is -7.14% (inactive).

For `Fc1ccc(-n2ncc3c(Nc4ccc(Oc5ccccc5)cc4)ncnc32)cc1`, the “activity change, negative = inhibition” value was -4.89% (inactive).

For `Nc1ccc(N=Nc2ccccc2Cl)c(N)n1`, the Potency is 25.1 µM (active).

For the compound `O=C(NC1CC(=O)N(c2ccc(Cl)cc2)C1)C1CCCC1` (stereo unspecified), the “activity change, negative = inhibition” value is -2.92% (inactive).

Consider `Cc1c(Cl)cccc1NC(=O)CCS(=O)(=O)c1ccc2c(c1)oc(=O)n2C`, for which the “activity change, negative = inhibition” value was -10.4% (inactive).

Take `Cc1ccc(CCNC(=O)c2ccc(CNS(=O)(=O)c3ccc(C)cc3)cc2)cc1`: the “activity change, negative = inhibition” value is -9.48% (inactive).

As to `COc1ccc(-c2nc(S(=O)(=O)c3ccccc3)c(N3CCCCC3)o2)cc1`, the “activity change, negative = inhibition” value was -10% (inactive).

Take `Cc1ccc(NC(=O)Nc2sc3nc4n(c(=O)c3c2C)CCC(C)CC4)c(Cl)c1` (stereo unspecified): the “activity change, negative = inhibition” value is -6.18% (inactive).

For the compound `CCc1nn(CC(=O)N2CCN(c3ccc(Cl)cc3)CC2)c(=O)c2cc3occc3n12`, the “activity change, negative = inhibition” value is -32.2% (inactive).

As for `CCCCCCSc1ccc([C@@H]2[C@@H]3C(=O)N(CC)C(=O)[C@@H]3[C@]3(C(=O)OC)CCCCN23)cc1OC`, the Potency was 56.2 µM (active).

Consider `COc1cc(OC)c(NC(=O)c2cc(S(=O)(=O)N3CCCC3)cn2C)cc1Cl`, for which the “activity change, negative = inhibition” value is -13.5% (inactive).

As to `N#Cc1c(N2CCCCC2)nc(N)c2c(N)nc(SCC(=O)O)cc12`, the Potency is 50.1 µM (active).

For `O=C(OC12CC3CC(CC(C3)C1)C2)c1ccc(NCc2cc(O)ccc2O)cc1`, the Potency is 56.2 µM (active).

`CCOc1ccc2oc(=O)cc(CN3CCN(C(=O)c4ccc(F)cc4)CC3)c2c1`: the “activity change, negative = inhibition” value is -17.9% (inactive).

Turning to `CCOC(=O)c1cccc(NC(=O)Cn2cnc3nc4c(cc3c2=O)CCCC4)c1`, the “activity change, negative = inhibition” value is -1.92% (inactive).

Regarding `Cc1ccc(NC(=O)C2CC2)cc1S(=O)(=O)N1CCOCC1`, the “activity change, negative = inhibition” value was -17.9% (inactive).

For the compound `COc1ccc(COCC(O)CN2CCC(C(N)=O)CC2)cc1` (stereo unspecified), the “activity change, negative = inhibition” value was 1.99% (inactive).

With `Cc1cc(C)n(CC(O)CN(c2ccccc2)S(=O)(=O)c2ccc3ccccc3c2)n1` (stereo unspecified), the “activity change, negative = inhibition” value was -14.1% (inactive).

Regarding `Cc1ccc(S(=O)(=O)N(Cc2nc(-c3ccc(Cl)cc3)no2)C2CCCCC2)cc1`, the “activity change, negative = inhibition” value was 13.2% (inactive).

Take `Brc1cccc(-c2nnn3c2nc(NC2CCCCC2)c2ccccc23)c1`: the “activity change, negative = inhibition” value is 21.2% (inactive).

Consider `Cc1cc(C)cc(NC(=O)CCS(=O)(=O)c2cc3c4c(c2)CCN4C(=O)CC3)c1`, for which the “activity change, negative = inhibition” value was 4.55% (inactive).

Consider `COc1cc(/C=C/C(=O)Nc2ccc(OC)c(S(=O)(=O)N3CCOCC3)c2)ccc1OCC#N`, for which the “activity change, negative = inhibition” value was -21.4% (inactive).

As to `CCOc1ccc(NC(=O)Nc2cc(C)on2)cc1`, the “activity change, negative = inhibition” value was -0.741% (inactive).

As for `Cc1ccc(-n2c(SCC(=O)c3ccccc3)nc3c([nH]c4ccccc43)c2=O)cc1`, the “activity change, negative = inhibition” value is -13.9% (inactive).

Regarding `CCOC(=O)C1CCCN(C(=O)c2ccc(-n3ccc4ccccc43)s2)C1` (stereo unspecified), the “activity change, negative = inhibition” value is 45.1% (inactive).

Take `CCOc1ccc(C2c3[nH]c4ccccc4c3CCN2Cc2cn(CC)nc2C)cc1` (stereo unspecified): the “activity change, negative = inhibition” value was -29.1% (inactive).

In the case of `OCCN(Cc1ccccc1)Cc1ccc(Cl)cc1`, the Potency is 10 µM (active).

For `COc1ccc(C2CC(=O)Nc3c2c(=O)nc2c(C)cccn32)cc1OC` (stereo unspecified), the “activity change, negative = inhibition” value was -18.9% (inactive).

For the compound `COC(=O)c1c(NC(=O)c2c(Cl)cnn2C)sc(C)c1C`, the “activity change, negative = inhibition” value was -1.31% (inactive).

In the case of `Cc1cccc(N(C)C(=O)CS(=O)(=O)c2cccc3nsnc23)c1`, the “activity change, negative = inhibition” value was -14.8% (inactive).

Take `COc1ccc(/C=C2/C(=O)N(c3ccccc3)N=C2C)c(OC)c1`: the Potency was 15.8 µM (active).

Consider `CCOc1cccc(-c2nn3c(-c4ccccn4)nnc3s2)c1`, for which the Potency is 79.4 µM (active).

As for `Cc1ccc(C)c(Cn2c(=O)n(CCC(=O)NCc3ccc4c(c3)OCO4)c(=O)c3sccc32)c1`, the “activity change, negative = inhibition” value was 0% (inactive).

As for `Cc1ccc(N(CC(=O)NCC(C)c2ccccc2)S(=O)(=O)N(C)C)cc1` (stereo unspecified), the “activity change, negative = inhibition” value was -10% (inactive).

For the compound `COc1cccc(OC)c1OCCN1CCN(C(=O)c2ccco2)CC1`, the activity change, negative = inhibition is -15% [at 57.1 µM] (inactive).

`COc1ccc(Br)cc1CNC(=O)c1cc(=O)[nH]c2ccc(S(=O)(=O)N3CCCC3)cc12`: the “activity change, negative = inhibition” value is -9.79% (inactive).

In the case of `COc1ccc(-c2cc(C(=O)NC(Cc3c[nH]c4ccccc34)C(=O)O)c(C)o2)cc1OC` (stereo unspecified), the Potency is 22.4 µM (active).

`Cc1ccc(CNC(=O)Cn2c(=O)ccc3cc(S(=O)(=O)N4CCCC4)ccc32)cc1`: the “activity change, negative = inhibition” value is -0.323% (inactive).
